Results as given in PubChem BioAssay AID602476 (National Center for Advancing Translational Sciences (NCATS), 2012).
Records with an inconclusive call do not appear. Activity calls are given as the source filed them. Calls come from the whole dose curve; as a rule, active = well fitted activation curve with a large enough effect; inconclusive = small, poorly fitted or top-dose-only effect; inactive = flat fitted curve, though single readings scatter.

Test: FLuc inhibitory activity for the follow-up compounds in a cell-based translational read-through assay
Conditions: GripTite 293 FLucUGA read-through, luminescence, 48 h; series mostly up to 38.3 µM; activation (read-through/stabilization): at the top concentration
Source text: NCGC Assay Overview: Firefly (Photinus pyralis) luciferase is one of the most commonly used transcriptional reporters. It is considered one of the more dynamically responsive reporters - that is, responsive to changes in reporter transcription - as it requires no post-translational modifications and is enzymatically active directly after protein synthesis (Wood, 1998). With no endogenous expression in mammalian cells and without the requirement of external excitation, it offers very little background signal, thus generally providing excellent signal to background for most assays. Previous profiling work to determine the prevalence of compounds that affect FLuc enzymatic activity (PubChem AID 411) identified that ~3% of the MLSMR library (then at ~72K) inhibited FLuc (Auld et al., 2008). […] Of the compounds identified in this profile that inhibited FLuc, 151 compounds were selected for further analysis, in an effort to better understand their mode of inhibiting FLuc. The assay described here was to determine the activity of the compounds in a cell-based firefly luciferase reporter gene assay originally designed to identify compounds that enchanced translational read-through of a FLuc cDNA that contained a premature stop codon (Auld et al., 2009; Auld et al., 2010). Compounds that enhance translational read-through or compounds that stabilize FLuc intracellularly are identified as active compounds in the assay.
NCGC Assay Protocol Summary: Reagents: Transient transfection of FlucUGA construct: TransFast Transfection Reagent (Promega #E2431); FLucUGA construct (refer to Auld et al., 2009) #GripTite 293 MSR Cell Line (Invitrogen #R795-07) #Complete growth media: DMEM (Invitrogen #11965), 10% HIFBS, 0.1mM MEM NEAA, 5mL/L pen-strep (of 5000U/mL stock), 600ug/mL Geneticin #Assay media: DMEM without phenol red (Invitrogen #21063), 5% charcoal-stripped HIFBS (Hyclone #SH30071.03), 0.1mM MEM NEAA In-house detection reagent: 300mM Tris-HCl, 300mM Trizma base, 300mM MgCl, 1% Triton-X100, 5mM DTT, 500uM Coenzyme A trilithium salt (Sigma #C3019),450uM ATP (Sigma #A7699), 1mM D-luciferin sodium salt monohydrate (Biosynth #L8240) Control compounds used were two known firefly luciferase inhibitors (3-(5-(3-chlorophenyl)-1,2,4-oxadiazol-3-yl)benzoic acid and 5-(2-fluorophenyl)-3-phenyl-1,2,4-oxadiazole), and DMSO. Assay Summary: Transient transfection of FlucUGA construct: Day 1: GripTite cells were plated in T175 flasks at a density of 1.75 x 10^7 cells/T175 flask in complete growth media without Geneticin and allowed to grow ON in a 37 degrees Celsius incubator. Day 2: Cells in T175 flask were transfected - with 10ug of DNA and 30uL Transfast in 12mL complete growth media without serum and without Geneticin for 4 hours at 37 degrees Celsius. After incubation, cells were trypsinized, spun down, and resuspended to a concentration of 3.3 x 10^5 cells/mL in assay media. 6uL of cells in assay buffer were dispensed at 2000cells/well (3.3 x 10^5 cells/mL) into Greiner solid-white TC-treated 1536-well plates using a Multidrop Combi (Thermo Fisher Scientific). Plates were incubated for one hour at 37 degree Celsius, 95% humidity, 5% CO2. These assay plates were then treated with 23nL of compound or DMSO using a Kalypsys pin tool, which allows for delivery of a 12-point titration of each compound to the assay plate, with a final compound concentration ranging from approximately ~38uM to 0.2nM. Assay plates were then incubated for 48 hours. After incubation, plates were washed three times with DPBS (7uL/well). After the third wash, 6uL of DPBS was added to each well. 3uL of 3X luciferase detection reagent was then added to each well using a flying reagent dispenser (FRD). After a 15 minute incubation to allow for cell lysis, luciferase activity was measured using a ViewLux CCD imager (PerkinElmer), with an average exposure time of 2-12 seconds.

Activation (read-through/stabilization), inactive:
Cc1ccc(C(=O)Nc2ccc(C(=O)O)cc2)cc1S(=O)(=O)Nc1ccccc1 -7.51%
CC(C)Oc1ccc(C(=O)Nc2ccc(-c3nc4ccccc4s3)cc2)cc1 8.54%
COc1cc(OC)cc(C(=O)Nc2ccccc2-c2nc3ccccc3s2)c1 -3.84%
O=C(O)c1cccc(NC(=O)c2cccc(S(=O)(=O)N3CCc4ccccc43)c2)c1 27.6%
O=C(Nc1ccccc1C(=O)O)c1ccc(NC(=O)C2CCCCC2)cc1 2.48%
COc1ccc2nc(NC(=O)c3cccc(S(=O)(=O)N4CCOCC4)c3)sc2c1 3.78%
COc1ccc(-c2nc3ccccc3s2)cc1NC(=O)c1ccc(F)cc1 -1.05%
O=C(Nc1ccccc1C(=O)O)c1ccc(Cl)c(S(=O)(=O)N2CCOCC2)c1 19.6%
O=C(O)c1cccc(NC(=O)c2cccc(NC(=O)C3CCCO3)c2)c1 (stereo not given) 6.33%
Nc1ccc(C(=O)Nc2ccccc2C(=O)O)cc1 18.7%
O=C(O)c1ccc(NC(=O)c2cccc(C(=O)Nc3ccc(C(=O)O)cc3)c2)cc1 2.68%
O=C(Nc1ccc(Cl)cc1-c1nc2ccccc2s1)c1ccco1 3.02%
CC(C)C(=O)Nc1cccc(C(=O)Nc2ccccc2C(=O)O)c1 -3.96%
O=C(Nc1ccccc1C(=O)O)c1ccccc1 3.8%
O=C(Nc1ccccc1-c1nc2ccccc2s1)c1cccnc1 6.24%
CCOc1c(Cl)cc(C(=O)Nc2ccccc2C(=O)O)cc1Cl 22.5%
O=C(COC(=O)c1ccccc1[N+](=O)[O-])c1ccc2c(c1)OCO2 6.01%
COc1ccc2nc(NC(=O)c3ccc(NS(=O)(=O)c4cccs4)cc3)sc2c1 22.3%
COc1cc(OC)cc(C(=O)Nc2ccc(-c3nc4ccccc4s3)c(C)c2)c1 7.9%
O=C(Nc1ccccc1C(=O)O)c1cccc(S(=O)(=O)N2CCCC2)c1 -0.636%
COc1cccc(OC)c1C(=O)Nc1cccc(C(=O)Nc2cccc(C(=O)O)c2)c1 4.55%
O=C(Nc1ccccc1C(=O)O)c1ccc(NC(=O)C2CCCO2)cc1 (stereo not given) 10.4%
O=C(Cc1ccc(Cl)cc1)Nc1cccc(C(=O)Nc2ccccc2C(=O)O)c1 1.99%
Cc1ccc(S(=O)(=O)N2CCN(C(=O)c3ccccc3-c3nc4ccccc4s3)CC2)c(C)c1 14.9%
O=C(Nc1ccccc1C(=O)O)c1cccc(S(=O)(=O)Nc2ccc(Br)cc2)c1 4.63%
COc1ccc2nc(NC(=O)c3ccccc3C(=O)O)sc2c1 1.21%
Cc1ccc(NS(=O)(=O)c2ccc(Cl)c(C(=O)Nc3cccc(C(=O)O)c3)c2)cc1 2.91%

Potency, active:
Cc1ccc(C(=O)Nc2cccc(C(=O)O)c2)cc1 4.49 µM
Oc1ccc(-c2nc3ccccc3s2)c(O)c1 10 µM
Cc1c(C)c2ccc(OCC(=O)Nc3ccccn3)c(C)c2oc1=O 5.04 µM
CCCC(=O)Nc1nc2ccc(OCC)cc2s1 12.6 µM
c1ccc2sc(-c3ccc4c(c3)OCO4)nc2c1 1.26 µM
Nc1ccc(-c2nc3ccc(C(=O)O)cc3s2)cc1 0.283 µM
Cc1ccc(C(=O)Nc2ccccc2C(=O)O)cc1S(=O)(=O)N1CCCCCC1 14.2 µM
Cc1ccc(C(=O)O/N=C(\N)c2ccccn2)cc1 3.56 µM
Nc1ccc2nc(-c3ccccc3)sc2c1 4 µM
COc1ccc(C(=O)Nc2ccccc2C(=O)Nc2ccc(C(=O)O)cc2)cc1 25.2 µM
Nc1ccc(-c2nc3ccc(N)cc3s2)cc1 15.9 µM
O=C(O)c1cccc(NC(=O)c2ccc(Cl)c(S(=O)(=O)N3CCCCCC3)c2)c1 0.711 µM
Nc1ccccc1C(=O)Nc1cccc(C(=O)O)c1 28.3 µM
